Test systems include DU-145 prostate; K-562 leukemia; MALME-3M melanoma; MDA-MB-231 breast; RXF 393 renal; SF-268 CNS; SF-295 CNS; SF-539 CNS; UACC-257 melanoma; M14 melanoma.
Common to all, as to test: NCI-60 one-dose screen, 48 h (100 = growth as untreated, 0 = no growth, -100 = all killed)
What all share (conditions): 10 µM unless noted

The panel holds about 83,000 compounds, 20% with a hit somewhere; the sample as a whole holds those more often.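 Assay: single dose, 48 h. Readout: percent growth (0 = no net growth; negative = cell death). Active: <10.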 Values without a mark were called inactive. The source made the active and inactive calls.

Our source for the growth values is PubChem BioAssay (NCI).

Regarding `COc1ccc(S(=O)(=O)Nc2c(/C=C\c3cc(OC)c(OC)c(OC)c3)ccc(OC)c2O)cc1OC`, the growth in the test on DU-145 prostate was -10.2% (active); in the test on K-562 leukemia, 17.2%; with MALME-3M melanoma, 69.2%; with MDA-MB-231 breast, 1.41% (active); in the test with RXF 393 renal it was 24.6%; in the test on SF-268 CNS, 23.7%. Further, the growth in the test with SF-295 CNS was 12%; with SF-539 CNS, -14.6% (active); in the test on UACC-257 melanoma, 58.5%; in the test on M14 melanoma it was 9.05% (active).

For the compound `O=[N+]([O-])c1cc([N+](=O)[O-])c(Nn2c3ccccc3c3ccccc32)c([N+](=O)[O-])c1`, the growth was 22.7% with DU-145 prostate; 6.42% (active) in the test on K-562 leukemia; -16.2% (active) in the test with MALME-3M melanoma; -6.81% (active) in the test on MDA-MB-231 breast; -4.31% (active) in the test with RXF 393 renal; 16.2% in the test with SF-268 CNS. In addition, the growth is -47.6% (active) with SF-295 CNS, 8.26% (active) in the test on SF-539 CNS, -22.6% (active) in the test on UACC-257 melanoma and 1.91% (active) with M14 melanoma.

Turning to `CNC(=O)Oc1ccc(N(C)C)cc1C(C)C`, the growth in the test on DU-145 prostate is 101%; with K-562 leukemia it was 129%; in the test with MALME-3M melanoma, 72.1%; in the test on MDA-MB-231 breast it was 103%; with RXF 393 renal, 73.8%; with SF-268 CNS, 101%. Further, the growth is 118% with SF-295 CNS, 89.7% with SF-539 CNS, 105% with UACC-257 melanoma and 97.2% in the test on M14 melanoma.

`COC(=O)[C@@]1(C)CC[C@]2(C)CC[C@]3(C)C4=CC(=O)c5c(cc(O)c(O)c5C)[C@]4(C)CC[C@@]3(C)[C@@H]2C1`: the growth in the test with DU-145 prostate is 67.1%; in the test with K-562 leukemia it was 49%; in the test with MALME-3M melanoma, 106%; in the test on MDA-MB-231 breast it was 61.4%; in the test on RXF 393 renal it was 85%; in the test on SF-268 CNS, 61.7%. Besides, the growth with SF-295 CNS was 49.8%; with SF-539 CNS, 78%; with UACC-257 melanoma, 41.9%; in the test on M14 melanoma, 66.4%.

For the compound `Cc1ccc(S(=O)(=O)C(Cl)(Cl)Cl)cc1`, the growth was 109% with DU-145 prostate; 93.3% in the test on K-562 leukemia; 92.5% with MALME-3M melanoma; 95.8% in the test with MDA-MB-231 breast; 102% with RXF 393 renal; 97.5% in the test on SF-268 CNS. In addition, the growth with SF-295 CNS was 91.1%; in the test on SF-539 CNS, 99.9%; with UACC-257 melanoma, 86.1%; in the test with M14 melanoma it was 94.6%.

Regarding `COc1ccc(/C=C\c2cc(OC)c(OC)c(OC)c2)c(NS(=O)(=O)c2ccc(C)cc2)c1O`, the growth in the test on DU-145 prostate was -14.4% (active); with K-562 leukemia, 17.6%; with MALME-3M melanoma, 92.2%; in the test with MDA-MB-231 breast it was 14.8%; in the test on RXF 393 renal, 32.5%; with SF-268 CNS, 19.4%. Also, the growth with SF-295 CNS is 16.9%; in the test on SF-539 CNS it was 1.5% (active); in the test with UACC-257 melanoma, 66.7%; in the test on M14 melanoma, 9.2% (active).

With `COc1ccc(C(=O)c2cc(OC)c(OC)c(OC)c2)cc1OC(C)=O`, the growth in the test with DU-145 prostate was 4.78% (active); in the test with K-562 leukemia, 10.4%; in the test with MALME-3M melanoma, 78%; in the test on MDA-MB-231 breast, 33.8%; with RXF 393 renal, 49.3%; in the test on SF-268 CNS, 41.9%. The growth with SF-295 CNS is 15.4%; in the test on SF-539 CNS, 6.23% (active); in the test on UACC-257 melanoma, 55.7%; with M14 melanoma, 4.11% (active).

Consider `COc1cc(C=Nc2cc(Cl)cc(Cl)c2)ccc1N(CCCl)CCCl`, for which the growth in the test on DU-145 prostate was 98.2%; in the test with K-562 leukemia it was 84.6%; in the test on MALME-3M melanoma, 74.9%; with MDA-MB-231 breast, 65.5%; in the test with RXF 393 renal, 82%; in the test on SF-268 CNS, 93%. Besides, the growth was 80.8% in the test on SF-295 CNS, 89.3% in the test on SF-539 CNS, 100% with UACC-257 melanoma and 92.2% in the test with M14 melanoma.

For `ClCCN(CCCl)c1ccc(OCc2ccccc2)cc1`, the growth with DU-145 prostate is 26.3%; in the test on K-562 leukemia it was 73.3%; in the test on MALME-3M melanoma, 90.9%; in the test with MDA-MB-231 breast it was 106%; in the test on RXF 393 renal, 82.1%; in the test on SF-268 CNS, 36%. Further, the growth was 10.3% in the test with SF-295 CNS, 8.54% (active) in the test on SF-539 CNS, 74.2% in the test on UACC-257 melanoma and 41.9% in the test on M14 melanoma.

Take `c1cc2c(c3c1CCNC3)OCO2`: the growth was 120% in the test on DU-145 prostate; 106% in the test with K-562 leukemia; 94.8% in the test with MALME-3M melanoma; 100% with MDA-MB-231 breast; 104% in the test with RXF 393 renal; 102% in the test on SF-268 CNS. Also, the growth in the test with SF-295 CNS is 96.4%; with SF-539 CNS it was 105%; in the test with UACC-257 melanoma it was 78.5%; with M14 melanoma, 101%.

As to `COc1ccc(C/C(C)=C(\c2ccc(OCCN3CCOCC3)cc2)c2ccc(OC(=O)Cc3ccccc3)cc2)cc1`, the growth was 9.74% (active) with DU-145 prostate; -24.7% (active) in the test on K-562 leukemia; -79.5% (active) with MALME-3M melanoma; -48.4% (active) with MDA-MB-231 breast; -83.3% (active) with RXF 393 renal; -21.3% (active) in the test on SF-268 CNS. Besides, the growth was -57.6% (active) in the test with SF-295 CNS, -85.4% (active) with SF-539 CNS, -89.2% (active) with UACC-257 melanoma and -66.9% (active) in the test on M14 melanoma.

`Clc1cccc(NCOOC2(OOCNc3cccc(Cl)c3)CCCCC2)c1`: the growth was 73.3% in the test on DU-145 prostate; -41% (active) with K-562 leukemia; 74.5% with MALME-3M melanoma; 81.7% in the test with MDA-MB-231 breast; 108% with RXF 393 renal; 73.1% in the test with SF-268 CNS. Moreover, the growth in the test on SF-295 CNS is 74.8%; with SF-539 CNS it was 16.4%; in the test on UACC-257 melanoma it was 87.7%; in the test on M14 melanoma, 60.4%.

As for `Clc1cc(N2CC2)nc(N2CC2)n1`, the growth in the test on DU-145 prostate is 52.5%; with K-562 leukemia it was 69%; in the test with MALME-3M melanoma, 89.7%; with MDA-MB-231 breast it was 88.1%; in the test with RXF 393 renal, 78%; in the test with SF-268 CNS it was 59.3%. Also, the growth in the test with SF-295 CNS is 40.7%; in the test with SF-539 CNS it was 43.8%; in the test on UACC-257 melanoma it was 76.7%; in the test on M14 melanoma it was 57.4%.

Take `COc1ccc2c(c1)c(-c1nc(-c3cn(C)c4ncccc34)cs1)cn2CCCCN1CCCCC1`: the growth in the test on DU-145 prostate is 7.63% (active); in the test on K-562 leukemia, -66.8% (active); in the test on MALME-3M melanoma, -73.9% (active); with MDA-MB-231 breast, -74.8% (active); in the test with RXF 393 renal, -80.1% (active); with SF-268 CNS, -37.9% (active). The growth in the test with SF-295 CNS is -50.1% (active); in the test on SF-539 CNS, -80.2% (active); with UACC-257 melanoma it was -68.3% (active); with M14 melanoma it was -79.1% (active).

`COC(=O)[C@@H](C)C[C@H](Cc1ccccc1)NC(=O)c1csc([C@@H](C[C@H](C(C)C)N(C)C(=O)C2(NC(=O)[C@H]3CCCCN3C)CCC2)OC(C)=O)n1`: the growth in the test with DU-145 prostate is 2.83% (active); in the test with K-562 leukemia it was 2.16% (active); with MALME-3M melanoma, 67.1%; in the test with MDA-MB-231 breast it was -13.6% (active); in the test on RXF 393 renal, 82.9%; in the test with SF-268 CNS it was 17.6%. Also, the growth is 6.3% (active) in the test on SF-295 CNS, -10.9% (active) in the test on SF-539 CNS, 60.2% in the test on UACC-257 melanoma and 5.56% (active) in the test on M14 melanoma.

As for `COC(=O)[C@@]1(C)CC[C@]2(C)CC[C@]3(C)C4=CC=C5C(=CC(=O)C(O)=C5C)[C@]4(C)CC[C@@]3(C)[C@@H]2C1`, the growth in the test on DU-145 prostate was -96.7% (active); in the test with K-562 leukemia, -54.4% (active); with MALME-3M melanoma, -87.3% (active); with MDA-MB-231 breast it was -93.4% (active); in the test with RXF 393 renal it was -84% (active); with SF-268 CNS it was -83.2% (active). Besides, the growth with SF-295 CNS was -91.8% (active); in the test on SF-539 CNS it was -99.6% (active); with UACC-257 melanoma it was -88.3% (active); in the test on M14 melanoma, -94% (active).

For `C/C(Cc1ccc(Cl)cc1)=C(\c1ccc(OCCN2CCOCC2)cc1)c1ccc(OC(=O)Cc2ccccc2)cc1`, the growth in the test with DU-145 prostate was 107%; in the test on K-562 leukemia, 79.5%; in the test on MALME-3M melanoma, 99%; in the test with MDA-MB-231 breast it was 96.5%; in the test on RXF 393 renal it was 94.7%; in the test with SF-268 CNS it was 95.6%. The growth is 99.9% with SF-295 CNS, 108% in the test with SF-539 CNS, 86.1% in the test with UACC-257 melanoma and 89.4% with M14 melanoma.
